Results: PubChem BioAssay (NCI)
Compounds without any hit were thinned out: in the full panel of roughly 79,000, 15% have a hit. Cut-off read from the data, not from the text of the source: active = growth inhibition above about 70%; inactive = the rest.

Key:
[1] = NCI Yeast Anticancer Drug Screen. Data for the rad50 strain (AID 155);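 note: 0% = growth of vehicle-only cultures of the same strain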; settings: S. cerevisiae rad50 strain growth inhibition, stronger effect = higher value; at 50.0 µM unless noted
How it was run: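 Yeast carrying a defined DNA repair defect were exposed to test compounds, and growth was compared with vehicle-treated controls to give percent inhibition.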

[2] = NCI Yeast Anticancer Drug Screen. Data for the mec2-1 strain (AID 157); settings: S. cerevisiae mec2-1 strain, stronger effect = higher value; at 50.0 µM unless noted
How it was run: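 Readout is yeast growth inhibition, normalised to vehicle-treated controls, in the mec2-1 strain exposed to compound.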

[3] = NCI Yeast Anticancer Drug Screen. Data for the sgs1 mgt1 strain (AID 161);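 note: 0% = growth of cultures given vehicle only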; settings: S. cerevisiae sgs1 mgt1 strain, stronger effect = higher value; at 50.0 µM unless noted
How it was run: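 Yeast cells carrying a defined DNA-repair defect were exposed to test compounds. Growth inhibition was measured relative to vehicle-treated controls.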

[4] = NCI Yeast Anticancer Drug Screen. Data for the cln2 rad14 strain (AID 165);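 note: 0% = growth equal to vehicle treated cultures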; settings: S. cerevisiae cln2 rad14 strain, stronger effect = higher value; at 50.0 µM unless noted
How it was run: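 Relative to vehicle controls, growth inhibition of compound-treated cln2 rad14 yeast was recorded.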

[5] = NCI Yeast Anticancer Drug Screen. Data for the bub3 strain (AID 167); settings: S. cerevisiae bub3 mutant strain, stronger effect = higher value; at 50.0 µM unless noted
How it was run: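 Compounds were applied to a genetically altered yeast strain carrying a cell-cycle control defect. Growth inhibition was scored against vehicle-treated controls.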

[6] = NCI Yeast Anticancer Drug Screen. Data for the mlh1 rad18 strain (AID 175); settings: S. cerevisiae mlh1 rad18 strain growth inhibition, stronger effect = higher value; at 50.0 µM unless noted
How it was run: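 Test agents were incubated with a yeast strain of defined genotype (DNA damage repair defect). Inhibition of growth was derived by comparison with vehicle-exposed cultures.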

Measured: growth inhibition

Cc1nnc2sc(N/N=C/c3ccccc3)nn12
inactive: [1] -35.5% | [2] -29.9% | [3] -69.2% | [4] -13.8% | [5] -10.1% | [6] -71.3%

CC(=O)c1ccc(NC(=O)C(=O)C(C(=O)c2ccc(Cl)c(Cl)c2)C2OC(=O)c3ccccc32)cc1 (stereo unspecified)
inactive: [1] 44.6% | [2] 38.8% | [3] 13.7% | [4] 54.1% | [5] 60.3% | [6] 49.3%

O=C(c1ccccc1)c1ccc2ccccc2c1
inactive: [1] 24.8% | [2] 13% | [3] 0.65% | [4] -13.2% | [5] 14.9% | [6] 28.3%

CCCOC(=O)c1cccnc1
inactive: [1] -13.2% | [2] -29.6% | [3] -14.7% | [4] 0.7% | [5] -6.75% | [6] -8.65%

CN1CCCC1CCN (stereo unspecified)
inactive: [1] 0.15% | [2] -10.8% | [3] -13.8% | [4] -1% | [5] 3.9% | [6] 6.15%

O=C(OCC1OCOC2C(COC(=O)c3ccccc3)OCOC12)c1ccccc1 (stereo unspecified)
inactive: [1] 9.05% | [2] 4.35% | [3] 8.05% | [4] 4.8% | [5] 13.7% | [6] 15.7%

CNc1nc(=O)[nH]c(C)c1[N+](=O)[O-]
inactive: [1] 19.9% | [2] 4.45% | [3] -6.9% | [4] -60.8% | [5] -4% | [6] 12.6%

C=CCC(O)CCCCC (stereo unspecified)
inactive: [1] -0.4% | [2] -22.8% | [3] 15.8% | [4] 20.7% | [5] -11.3% | [6] -23.4%

Cc1c(CCCl)c(N=P(c2ccccc2)(c2ccccc2)c2ccccc2)n2c(nc3ccccc32)c1C#N
inactive: [1] 29.1% | [2] -2.1% | [3] -7.75% | [4] 12.5% | [5] -5.05% | [6] 18.6%

CC1Cc2c(n[nH]c2CC2CC(=O)NC(=O)C2)C(C)C1 (stereo unspecified)
inactive: [1] 8.6% | [2] -2.35% | [3] 4% | [4] -15.7% | [5] 29.4% | [6] 17.8%

CC(C(=O)O)c1ccc(-c2ccccc2)cc1 (stereo unspecified)
inactive: [1] 10.6% | [2] 13.3% | [3] -1.85% | [4] -12.2% | [5] 1.4% | [6] 7.1%

CCO/C(C)=N\OC(=O)C(F)(F)F
inactive: [1] -0.1% | [2] -15.3% | [3] 6.55% | [4] -15.6% | [5] 1.35% | [6] -8.4%

CCOC(=O)c1cnc2sc3ccc4ccccc4c3n2c1=O
inactive: [1] 51.9% | [2] 23.4% | [3] 61% | [4] 36.1% | [5] 51.3% | [6] 60.7%

C/C(=N/O)c1ccncc1
inactive: [1] 1.15% | [2] -3% | [3] 1.65% | [4] 11.2% | [5] 16.1% | [6] -6.9%

CCOC(=O)c1cnc(NN)[nH]c1=O
inactive: [1] -5.3% | [2] -4.9% | [3] -10.6% | [4] -46.4% | [5] -13.8% | [6] -4.65%

C/C(CC(=O)Nc1ccc(Cc2ccc(Br)cc2)cc1)=N/Nc1ccc([N+](=O)[O-])cc1[N+](=O)[O-]
inactive: [1] 25.1% | [2] 12.6% | [3] 31.3% | [4] 16.5% | [5] 4.1% | [6] 24.7%

C=CCC(C)(O)CCC(C)(O)CC=C (stereo unspecified)
inactive: [1] -1.95% | [2] -14.6% | [3] -8.3% | [4] 1.2% | [5] 0.95% | [6] 8.2%

CC(=O)C1=CCCCC1
inactive: [1] 6.1% | [2] -2.8% | [3] -3.3% | [4] 11.7% | [5] 14.7% | [6] -7.8%

O=C1CCC(=O)N1N1C(=O)CCC1=O
inactive: [1] -9.65% | [2] -24.2% | [3] -10.4% | [4] 7.05% | [5] -23.2% | [6] 3.35%

Cc1[nH]c(=O)[nH]c(=O)c1CCO
inactive: [1] -8.9% | [2] -2.6% | [3] -4.25% | [4] -29.4% | [5] -28.3% | [6] -13.4%

O=C1C=CC(=Nc2ccc3c(c2)-c2ccccc2C3)O1
inactive: [1] 3.2% | [2] 21% | [3] 5.05% | [4] -9.9% | [5] 1.35% | [6] 12.1%
